Over roughly 68,000 sequences, “fluorescence intensity (a.u.)” has its median near 9,100; the highest 2% begin near 16,000. The list comes from a sample in which the highest values are over-represented; it also holds similar and randomly drawn sequences.

OsWRKY34, sequence (Q0JBA9 entry or part of it): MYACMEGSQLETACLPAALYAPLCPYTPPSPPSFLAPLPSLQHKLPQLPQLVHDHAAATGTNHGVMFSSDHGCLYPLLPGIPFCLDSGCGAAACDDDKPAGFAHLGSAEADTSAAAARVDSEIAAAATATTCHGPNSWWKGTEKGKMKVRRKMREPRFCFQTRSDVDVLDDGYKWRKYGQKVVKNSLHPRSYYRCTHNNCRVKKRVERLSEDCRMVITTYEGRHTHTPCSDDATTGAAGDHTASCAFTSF

The experiment deals with OsWRKY34 (Oryza sativa, UniProt Q0JBA9 1-250). In words: protein-binding microarray (RPBM); PBS, 2% BSA, 51.3 ng/ul salmon testes DNA, 50 uM zinc acetate, 200 nM TF, 25 C, 1 h; high values mean tight binding. The conditions noted are these: protein: recombinant; tags: N-terminal polyhistidine and DsRed monomer fusion (pET32a); label: CyDye5-dUTP incorporated in the synthesized complementary strand; 3' TTTTT single-stranded linker to array surface; dsDNA, one strand shown. A digest of the protocol:
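Polyhistidine-tagged DsRed fusions of transcription factors, joined at the N-terminus, were expressed in E. coli BL21-CodonPlus and isolated on Ni–NTA. They were incubated at 200 nM for 1 h at 25 °C on a custom Agilent array, double-stranded and BSA-blocked, in PBS with 2% BSA, salmon testes DNA and 50 µM zinc acetate. The binding signal is per-feature fluorescence intensity (arbitrary units) read on an Axon 4000B scanner after washing.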
Regarding “TTATGAGGGTAAGTTTGTATTTGTCATATTTGGGTTGCTACGGAGTCACCTAGTGCAG”, the binding signal was 8110 fluorescence intensity (a.u.). “CTCCTCATCCTCATCGTCGCCGCCGCCCACGTCGTCTCGCCGGAGTCACCTAGTGCAG”: the binding signal is 9110 fluorescence intensity (a.u.). Regarding “GCGCCGTCCCTTCGGGCCCACAAGCCGTCCACCCACTTCCCGGAGTCACCTAGTGCAG”, the binding signal was 11300 fluorescence intensity (a.u.).

Take “CACTCGTTTTCAGATCATTTTCCATGGCGCCATGGCGCCTCGGAGTCACCTAGTGCAG”: the binding signal was 8500 fluorescence intensity (a.u.). Then “GGAGCGCTGGGAGGAAGGGCGTAGGGAGGGAGGGGTGAGGCGGAGTCACCTAGTGCAG”, with 11600 fluorescence intensity (a.u.); and “TCTTTCATACGGAATTCCTTTTCATTATTGGATGCCAGCTCGGAGTCACCTAGTGCAG”, with 9330 fluorescence intensity (a.u.).

With “TGCTCAACATCCATCTTTCTTTCTTTCTTTTTCTCTTTTTCGGAGTCACCTAGTGCAG”, the binding signal was 11300 fluorescence intensity (a.u.). “CTTATCCACCATCAATGTTCCTGACTTCAATTTTTCGTTGCGGAGTCACCTAGTGCAG”: the binding signal was 10500 fluorescence intensity (a.u.).

With “TATGGACTGTTTTGTTTTGTTCCCCTAGCTAGAATTATTCCGGAGTCACCTAGTGCAG”, the binding signal is 9880 fluorescence intensity (a.u.). Take “GAGGATTGATTTGTTTTTTTTTTTTGGGGTTTTCTCTTCTCGGAGTCACCTAGTGCAG”: the binding signal is 16300 fluorescence intensity (a.u.). Take “TGTTTGACACCATTGACTTTTTAGTATGTGTTTGACCATTCGGAGTCACCTAGTGCAG”: the binding signal was 13200 fluorescence intensity (a.u.). As for “GGTTGGTGGCGGTGGGCCGGTGGCGGCTCGGTGGCGGAGCCGGAGTCACCTAGTGCAG”, the binding signal is 10200 fluorescence intensity (a.u.). Regarding “AACTTGCGAAAATTTGACTATCAATTAGCTGGGCGATTGACGGAGTCACCTAGTGCAG”, the binding signal was 32700 fluorescence intensity (a.u.). Consider “ATCCTTTTCTTTGGCAGTCCTTGATCCCAGATCCACATTTCGGAGTCACCTAGTGCAG”, for which the binding signal was 9820 fluorescence intensity (a.u.). Turning to “ATCAAACCACTTCCATCTCTCAATTCTCAAGCACACACACCGGAGTCACCTAGTGCAG”, the binding signal was 8310 fluorescence intensity (a.u.).

Regarding “TTGAACCCTGCTCTCAGCTGAGCACCATGCAATAACTGTCCGGAGTCACCTAGTGCAG”, the binding signal was 8270 fluorescence intensity (a.u.). As for “GTGCCTGTTTGCTTCAGTGATGCTGGTGGTGGTTGCCTAACGGAGTCACCTAGTGCAG”, the binding signal is 9460 fluorescence intensity (a.u.).

As to “TCGTCGTGTTCGTGTTTTTTTTCTTCCAATCTGCGCGCGTCGGAGTCACCTAGTGCAG”, the binding signal is 8990 fluorescence intensity (a.u.).

For “GCGGGACTTGCAGATCCGAGCGGGCGGGGCGGGGCGGGTTCGGAGTCACCTAGTGCAG”, the binding signal was 22000 fluorescence intensity (a.u.). Under “CAGGCGACCACCTCCAGCTCCGCGCCATCTCCATGTCATCCGGAGTCACCTAGTGCAG” stands 10800 fluorescence intensity (a.u.). Then “TCGCCTATCTCTCTATCTCTTTCGCCACCGCTTGCCTCTCCGGAGTCACCTAGTGCAG”, with 9030 fluorescence intensity (a.u.); and “TGTTTGGTTGGGATACATGGGAATTTTGGTAGGATGGGGACGGAGTCACCTAGTGCAG”, with 12700 fluorescence intensity (a.u.). For “GGAGGATGCGGGTGGTGGTGGAGGAGGAGGAGGCCGAGGTCGGAGTCACCTAGTGCAG”, the binding signal was 12400 fluorescence intensity (a.u.).

For the sequence “TTTTGTGGTATTTTAAACATGGTTTATATTTCTTATATTTCGGAGTCACCTAGTGCAG”, the binding signal was 9830 fluorescence intensity (a.u.). Take “GATAACATGTTGTAGTCTTCCAGGGGTGGGTGTTAGCTGTCGGAGTCACCTAGTGCAG”: the binding signal is 16700 fluorescence intensity (a.u.). For the sequence “GGCGAAGTGGTGGGTGCGTTGGGGCGAGGCGGAGCGGTGGCGGAGTCACCTAGTGCAG”, the binding signal was 8050 fluorescence intensity (a.u.). Then “ATGCATTTCTTTTAGGATTTGTGATGTATTTTTCGTTTGACGGAGTCACCTAGTGCAG”, with 9640 fluorescence intensity (a.u.).

Consider “GGACTGCTCCACCATTTTTAGTCCCGGTTGGTAATACCAACGGAGTCACCTAGTGCAG”, for which the binding signal is 8570 fluorescence intensity (a.u.). Then “CTTTCTTCTGTGTGGTGGGTTTTAGCCGGTTTCTCGCAATCGGAGTCACCTAGTGCAG”, with 18400 fluorescence intensity (a.u.). Then “ACCATATGCATCTGAATTTGTTCTGAGTATACTCCATTTCCGGAGTCACCTAGTGCAG”, with 10600 fluorescence intensity (a.u.); and “TGTCAGTCACTGTCCCCTTCGTGGTCGTCTTCGCCACTTCCGGAGTCACCTAGTGCAG”, with 9210 fluorescence intensity (a.u.).

In the case of “TAATATTAATAAATAAAAAACCAGCGGTCGAACCGTTGACCGGAGTCACCTAGTGCAG”, the binding signal is 13000 fluorescence intensity (a.u.). Then “GTTGCATTTGCCGCTGCGACACGGACCCCGCCTTAATAACCGGAGTCACCTAGTGCAG”, with 9020 fluorescence intensity (a.u.); and “CACACACACCCTGTCGAGCGAATATGCATGTCTTCTCAAGCGGAGTCACCTAGTGCAG”, with 8960 fluorescence intensity (a.u.). Under “TCTGTTATATTTACTATCCATACTATACGTGTAAATTTTACGGAGTCACCTAGTGCAG” stands 10200 fluorescence intensity (a.u.); under “TGGGTCTCTTGGGGTCGGTGGGGCGGTCGTCGTCCGTGCCCGGAGTCACCTAGTGCAG”, 11400 fluorescence intensity (a.u.); under “CGCCGTTGACTTTTTCTCATATGTTTGACCATTCATCTTACGGAGTCACCTAGTGCAG”, 38900 fluorescence intensity (a.u.). Under “TTAGGGGTAGGCTAGAGATTGATTGGGGCTTATATGATAACGGAGTCACCTAGTGCAG” stands 19700 fluorescence intensity (a.u.). Regarding “GGTTGGGTGTTTTTGCTTCTCTTGTAGTCTTTGTGTAGAACGGAGTCACCTAGTGCAG”, the binding signal was 21500 fluorescence intensity (a.u.).

Turning to “GCATCGACCGCGCGCGTATACGTTAACGCTCACCTTTGTTCGGAGTCACCTAGTGCAG”, the binding signal is 9420 fluorescence intensity (a.u.).

As for “TTTGCGTCGCCTTTCATTTTGGATGTTTCAATTTGAATACCGGAGTCACCTAGTGCAG”, the binding signal is 10400 fluorescence intensity (a.u.). Under “TTTTTGGTGGGGTAGAGTTGTATTTGGTTTGAGGCCAATTCGGAGTCACCTAGTGCAG” stands 9480 fluorescence intensity (a.u.); under “CATCTTTGTGGTTGTGTGGGTGTGTGTGTATATATATACCCGGAGTCACCTAGTGCAG”, 8180 fluorescence intensity (a.u.); under “TTCTTTTTATATTTTCTTTTGTTGGTTTTTTTCGTCTCAACGGAGTCACCTAGTGCAG”, 13200 fluorescence intensity (a.u.).

For the origin of these results see paper PMC7819943, “Rice protein-binding microarrays: a tool to detect cis-acting elements near promoter regions in rice”.
